Test results reported in PubChem BioAssay (NCI).
This is part of a sample that, as a whole, favours compounds with a hit. Of some 83,000 tested, about 20% had one in any assay.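 96-well plates, one dose, 48 hours. Percent growth reported; active if below 10.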 Unmarked numbers belong to inactive results. Activity calls are given as the source filed them.

How the values were obtained:
Assay in all cases: NCI-60 one-dose screen, 48 h (100 = growth as untreated, 0 = no growth, -100 = all killed)
Details in all cases: 10 µM unless noted
NCI-H23 lung = test system: NCI-H23 lung
NCI-H226 lung = test system: NCI-H226 lung
NCI-H322M lung = test system: NCI-H322M lung
HOP-62 NSCLC = test system: HOP-62 NSCLC
NCI-H460 lung = test system: NCI-H460 lung
HOP-92 NSCLC = test system: HOP-92 NSCLC
NCI-H522 lung = test system: NCI-H522 lung
A549/ATCC NSCLC = test system: A549/ATCC NSCLC
786-0 renal = test system: 786-0 renal
COLO 205 colon = test system: COLO 205 colon
DU-145 prostate = test system: DU-145 prostate
K-562 leukemia = test system: K-562 leukemia
MALME-3M melanoma = test system: MALME-3M melanoma
MDA-MB-231 breast = test system: MDA-MB-231 breast
RXF 393 renal = test system: RXF 393 renal
SF-268 CNS = test system: SF-268 CNS
SF-295 CNS = test system: SF-295 CNS
SF-539 CNS = test system: SF-539 CNS
UACC-257 melanoma = test system: UACC-257 melanoma
M14 melanoma = test system: M14 melanoma

Compound	growth (NCI-H23 lung)	growth (NCI-H226 lung)	growth (NCI-H322M lung)	growth (HOP-62 NSCLC)	growth (NCI-H460 lung)	growth (HOP-92 NSCLC)	growth (NCI-H522 lung)	growth (A549/ATCC NSCLC)	growth (786-0 renal)	growth (COLO 205 colon)	growth (DU-145 prostate)	growth (K-562 leukemia)	growth (MALME-3M melanoma)	growth (MDA-MB-231 breast)	growth (RXF 393 renal)	growth (SF-268 CNS)	growth (SF-295 CNS)	growth (SF-539 CNS)	growth (UACC-257 melanoma)	growth (M14 melanoma)
CCCCCCCCCCCCCCCC[N+]1(C)CCCC1c1cccnc1 (stereo not given)	25.3%	41.4%	88.7%	53.7%	23.6%	5.98% (active)	41.2%	41.8%	52.7%	-21.7% (active)	52.1%	36.3%	64.7%	30.8%	45.3%	29.6%	42.2%	33.3%	75.9%	17.9%
O=C1c2ccccc2C(=O)c2c(O)c(Cl)cc(O)c21	96.6%	104%	111%	96.2%	100%	87.7%	85.4%	108%	99.2%	101%	69.7%	57%	71.5%	95.6%	103%	94.4%	113%	99.1%	58.4%	
N#CCc1cccc2ccccc12	109%	100%	106%	109%	108%	87.2%	91.6%	103%	109%	115%	123%	103%	110%	103%	114%	116%	123%	101%	105%	109%
CCC(C)(O)Cc1ccc(Cl)cc1 (stereo not given)	109%	97.5%	100%	97.1%	104%	102%	99.5%	104%	100%	108%	114%	99.3%	110%	95.7%	101%	106%	94.6%	104%	108%	101%
N#CC(I)CS(=O)(=O)c1ccccc1 (stereo not given)	101%	105%	124%	98.6%	114%	94.5%	-80.6% (active)	93.3%	107%	-27.5% (active)	100%	80.6%	-22.4% (active)	98.3%	81.8%	86.8%	115%	95.6%	73.1%	
O=C(OC12CC3CC(CC(C3)C1)C2)c1ccc(NCc2cc(O)ccc2O)cc1	-21.9% (active)	-63.6% (active)	47.6%	-55.7% (active)	3.32% (active)	-36.9% (active)	-74.7% (active)	-21.9% (active)	-90% (active)	-71.2% (active)	19.9%	-49.3% (active)	-93.5% (active)	-39.8% (active)	-60.8% (active)	-6.88% (active)	-14.7% (active)	-95.6% (active)	5.57% (active)	
C[C@@]1(CO)[C@H](O)CC[C@@]2(C)[C@H]1CC[C@H]1C[C@@H]3C[C@@]12CC[C@@]3(O)COC(=O)CN	21.5%	62%	78.1%	37.6%	12%	45.4%	49%	3.43% (active)	14.9%	47%	9.57% (active)	34.2%	77.4%	92%	5.23% (active)	50.5%	8.57% (active)	-13.9% (active)	21%	42.4%
CCCCC(C=O)(C=C=C(C)C)CC (stereo not given)	112%	103%	101%	120%	105%	86.4%	95.5%	94.3%	99.1%	110%	113%	111%	97.7%	114%	106%	102%	95%	98%	98.1%	102%
O=C(O)c1cc2c(s1)C(=O)c1sccc1C2=O	-41.9% (active)	103%	85.9%	-89% (active)	104%	54.4%	-63.4% (active)	28.7%	93.2%	104%	-100% (active)	-1.53% (active)	-98.9% (active)	75%	34.2%	45.2%	57.4%	-66.1% (active)	48.3%	-96.3% (active)
[Cl-].[Rh+3].c1ccc(-c2ccnc3c2ccc2c(-c4ccccc4)ccnc23)cc1.c1ccc(-c2ccnc3c2ccc2c(-c4ccccc4)ccnc23)cc1.c1ccc(-c2ccnc3c2ccc2c(-c4ccccc4)ccnc23)cc1	86.6%	107%	105%	92%	92.4%	80.9%	42.1%	-0.367% (active)	84.8%	64.6%	126%	34.7%	94.3%	93.6%	22.1%	95%	69.5%	-5.79% (active)	63.6%	45.7%
CCSc1nc2ccccc2o1	107%	106%	120%	99.4%	103%	81.8%	94.3%	96.1%	106%	113%	111%	100%	118%	112%	110%	96.1%	113%	96.3%	106%	109%
Cn1ccc(=Nc2ccc(NC(=O)c3ccc(N=c4ccn(C)c5ccc([N+](=O)[O-])cc45)cc3)cc2)cc1	73.8%	70%	104%	52.6%	98.5%	70.9%	52.7%	65.5%	78.8%	56.6%	47%	96%	61.9%	56.6%	-0.0973% (active)	37.1%	105%		86.9%	76.8%
Cc1cc(Br)c2nsnc2c1[N+](=O)[O-]	-6.95% (active)	44.4%	88.2%	55.6%	2% (active)	62.5%	-40% (active)	54.4%	17.8%	0.766% (active)	18.9%	22.7%	82.4%	30%	48.2%	32.3%	33.8%	9.73% (active)	66.9%	3.57% (active)
O=C1/C(=C\c2ccc([N+](=O)[O-])cc2)CS(=O)(=O)C/C1=C/c1ccc([N+](=O)[O-])cc1	-83.2% (active)	-67.2% (active)	-93.7% (active)	-95.2% (active)	-54.5% (active)	-79.1% (active)	-79.9% (active)	-50% (active)	-96.5% (active)	-82.4% (active)	-78.2% (active)	-27.8% (active)	-62.7% (active)	-86.9% (active)	-100% (active)	-49% (active)	-16% (active)	-64% (active)	-89.8% (active)	-92.2% (active)
CCCCCCCCCCCCCCCCCC1=NCCCN1CCO	106%	103%	101%	90.7%	105%	95.5%	103%	94.7%	104%	108%	108%	100%	97.4%	87.8%	124%	98.9%	96%	103%	96.1%	99.7%
CCc1cnc2ccccc2c1/C=C/c1ccc(N(C)C)cc1	65.2%	74.5%	71.6%	47.4%	30.8%	60.1%	23.3%	33%	44%	41.5%	68.4%	13%	50.7%	38.8%	63%	57.4%	26%		56.4%	28.2%
CCOc1ccc(C(C[N+](=O)[O-])Sc2ccccc2N)cc1 (stereo not given)	10.2%	78.6%	88.2%	92.1%	58.9%	82.7%	85.3%	62.9%	-63.2% (active)	10.1%	-19.9% (active)	9.12% (active)	68%	18.4%	-65.3% (active)	120%	40.4%	-44.5% (active)	59.2%	-41.2% (active)
